Screens deposited in PubChem by Sanford-Burnham Center for Chemical Genomics.
This is a sample that favours compounds with a hit; in the whole collection about 4% have one here.
TIM10 inh: growth inhibitors of isogenic TIM10 control yeast, primary screen, counter-screen for tim10-1 yeast inhibitor project, luminescence, uHTS; inhibition, % at 10 µM; S. cerevisiae TIM10 strain growth, BacTiter-Glo luminescence, 24 h; 330,000 compounds, 1.4% hits;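 active = inhibition of 40% or more at the single tested concentration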;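 also: wild-type TIM10 isogenic control strain grown at permissive 25 °C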
NALP1 inh: NALP1 inflammasome inhibitors in reconstituted yeast, colorimetric, S. cerevisiae, triplicate retest; 280,000 compounds, 0.61% hits; inhibition, % at 10 µM; AID 2071, 2009; S. cerevisiae NALP1/ASC/caspase-1 growth, X-gal OD620, 72 h; in the data active = inhibition mostly above about 24%, no sharp cut-off; inactive = mostly below about 32%
tim23-1 inh: growth inhibitors of tim23-1 mutant yeast, primary screen, luminescence, uHTS | S. cerevisiae tim23-1 growth, BacTiter-Glo luminescence, 24 h | inhibition, % at 20 µM | 330,000 compounds, 1.3% hits;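 active = growth inhibition of the mutant yeast at or above 50%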;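 also: temperature-sensitive mutant grown at 25 °C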
tim10-1 inh: growth inhibitors of tim10-1 mutant yeast, primary screen, luminescence, uHTS; inhibition, % at 20 µM; 330,000 compounds, 2.2% hits; S. cerevisiae tim10-1 ts strain growth, BacTiter-Glo, 24 h;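 active = inhibition of at least 40%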;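 also: mutant grown at 25 °C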
NALP3 yeast inh: NALP3 inflammasome inhibitors in reconstituted yeast, primary screen, luminescence, uHTS; Yeast reconstituted NLRP3/ASC/caspase-1, beta-gal luminescence, 24 h; inhibition, % at 10 µM; 330,000 compounds, 0.39% hits; AID 2825, 2010;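 active = inhibition of 50% or more; inactive = inhibition below 50%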
tim10-1 conf: growth inhibitors of tim10-1 mutant yeast, confirmation, single concentration, luminescence, S. cerevisiae; shares compounds with tim10-1 inh; S. cerevisiae tim10-1 ts strain growth, BacTiter-Glo, 24 h; inhibition, % at 20 µM; 7,400 compounds, 56% hits; AID 463213, 2010;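 active = inhibition of yeast growth at or above a set limit in either of two repeat tests at 20 µM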;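 also: tim10-1 mutant grown at permissive 25 °C to find synthetic lethal compounds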
tim10 confirm: growth inhibitors of wild-type TIM10 yeast, confirmation, counter-screen for tim10-1 synthetic lethality project, single concentration, luminescence, S. cerevisiae; shares compounds with TIM10 inh; S. cerevisiae tim10 strain growth, BacTiter-Glo luminescence, 24 h; inhibition, % at 10 µM; 4,600 compounds, 63% hits; AID 463215, 2010;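 active = inhibition of yeast growth at or above a set limit in either of two replicates at 10 µM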; also: this counterscreen used the strain with wild-type TIM10
A number is an active result; n = inactive; x = not tested or not shown.

SMILES	TIM10 inh	NALP1 inh	tim23-1 inh	tim10-1 inh	NALP3 yeast inh	tim10-1 conf	tim10 confirm
Cc1cccc(C)c1NC(=S)Nc1ccc(Cl)c(Cl)c1	51.6	n	n	47.5	n	38.2	47.6
Cc1nc2cc(-c3ccc(Cl)cc3)nn2c(NCCN(C)C)c1C	n	n	n	n	n	x	x
CC(=O)OCC1OC(Nc2cccc(C)c2)C(OC(C)=O)C(OC(C)=O)C1OC(C)=O (stereo not given)	n	n	n	n	n	x	x
Cc1ccc(/C=C/C(=O)Nn2cnnc2)cc1	41.7	n	n	55.7	n	n	38.8
CCCn1c(SCC(=O)Nc2ccccc2C(=O)OC)nc2c1c(=O)n(C)c(=O)n2C	46	n	n	60	n	45	46
Cc1cc(C)c2sc(N(CCN(C)C)C(=O)CCS(=O)(=O)c3ccccc3)nc2c1	n	n	n	n	n	x	x
COC(=O)COc1ccc(C(C2C(=O)CC(C)(C)CC2=O)C2C(=O)CC(C)(C)CC2=O)cc1	n	n	n	n	n	x	x
CCN(CC)S(=O)(=O)c1cc(Cl)ccc1OC	n	n	n	n	n	x	x
O=C(N/N=C/C=C/c1ccccc1)c1cccs1	n	n	n	n	n	x	x
FC(F)(F)Oc1ccc(NC(=S)Nc2ccc(OC(F)(F)F)cc2)cc1	57.0	x	n	50.0	n	62.4	70.5
O=C(NC(=S)NCCC1=CCCCC1)c1ccccc1Br	45.7	n	n	43.5	n	31.0	41.1
Cc1ccc(NC2=C/C(=N/S(=O)(=O)c3cccs3)c3ccccc3C2=O)cc1C	x	n	x	x	x	x	x
N/C(CCS(=O)(=O)c1ccc(Cl)cc1)=N\OC(=O)c1ccccc1Cl	51.4	n	n	61.7	n	70.7	50.5
COCCCNC(=O)/C(C#N)=C/c1cccc(NC(=O)c2ccccc2Cl)c1	45	n	n	n	n	x	46
Cc1ccc(NC2CCCN(C(=O)CN3C(=O)c4ccccc4C3=O)C2)cc1C (stereo not given)	n	n	n	n	n	x	x
Fc1ccc(NC(=S)Nc2ccccc2OC(F)F)cc1Cl	n	n	n	n	n	x	x
CC[C@H](C)Cc1cn([C@@H](CCCCNC(=O)OC(C)(C)C)C(=O)NCCCCCCCCCCC(=O)N2CCN(C(=O)OC(C)(C)C)CC2)nn1	n	x	n	n	n	x	x
NS(=O)(=O)c1ccc(CCn2c(=S)[nH]c3ccc(F)cc3c2=O)cc1	n	n	n	n	n	x	x
COc1ccc(C(=O)N/N=C\c2coc3ccc(C)cc3c2=O)cc1	n	n	n	n	n	x	x
COc1ccc(Cc2nc(C)cc(Cl)n2)cc1[N+](=O)[O-]	42	n	n	n	n	x	n
Fc1ccc2c(c1)C(c1ccc(N3CCOCC3)cc1)=NNC(c1cccs1)=N2	55	n	n	42	n	n	36
N/N=C(/Cc1nc2ccccc2[nH]1)c1ccc([N+](=O)[O-])cc1	51.0	n	n	41.6	n	50.5	57.8
O=C(/C=C/c1ccc(-c2ccccc2)o1)c1ccccc1	54	x	n	n	n	59	48
Cc1ccccc1NC1=C/C(=N\S(=O)(=O)c2cccs2)c2ccccc2C1=O	67	n	n	82	n	77	54
O=C(COC(=O)c1ccc([N+](=O)[O-])s1)Nc1ccc(F)cc1	74	x	n	n	n	x	77
SMILES	TIM10 inh	NALP1 inh	tim23-1 inh	tim10-1 inh	NALP3 yeast inh	tim10-1 conf	tim10 confirm
O=C1c2ccccc2C(=O)c2c1ccc1c(=O)n(C3CCCCC3)[nH]c21	50	n	n	50	n	39	54
CCN(CC)S(=O)(=O)c1ccc(N2CCc3ccccc3C2)nc1	50.3	n	n	42.8	n	32.2	41.2
Cc1cccc(N2C(=O)/C(=C/c3ccccn3)SC2=S)c1	n	n	n	n	n	x	x
COc1ccc(-c2n[nH]c(=S)n2C2CCCCC2)cc1	43	n	n	n	n	x	32
CCN(Cc1nc2ccccc2c(=O)[nH]1)C(=O)COc1ccccc1-c1ccccc1	n	x	n	n	n	x	x
COc1ccc(/C=C(\C#N)C(=O)c2cccn2C)cc1	n	n	n	n	n	x	x
CS(=O)(=O)c1ccc(C(=O)OCc2nnc(-c3ccc(Cl)cc3)o2)cc1[N+](=O)[O-]	51.5	n	n	58.7	n	55.7	41.0
O=C(N/N=C/c1ccc([N+](=O)[O-])cc1)c1cc(C2CC2)[nH]n1	51	n	n	n	n	x	56
Cc1cc(N/N=C/c2ccccc2O)c2ccccc2n1	59	n	n	n	n	x	27
CCN1c2ccccc2-c2nc3ccccc3n2C1c1ccco1 (stereo not given)	40.2	n	n	n	n	x	35.0
O=C(/C=C/c1cccnc1)c1ccc(O)cc1	n	n	n	n	n	x	x
CC(C)CC1NC(=S)N(Cc2ccccc2)C1=O (stereo not given)	n	n	n	n	n	x	x
CCc1nc(N2CCC3(CC2)OCCO3)c2nnn(Cc3ccccc3)c2n1	n	n	n	n	n	x	x
O=C(COc1ccccc1F)Nc1ccc(S(=O)(=O)N2CCCC2)cc1	43.9	x	n	50.1	n	n	33.1
CCOC(=O)C1=C(C)Nc2nc(SCC)nn2C1c1ccc(OC)cc1 (stereo not given)	n	n	n	n	n	x	x
CCOC(=O)c1ccc(S(=O)(=O)N2CCN(CC(O)COc3ccc(C#N)cc3)CC2)cc1 (stereo not given)	n	n	n	n	n	x	x
NNc1nc(-c2ccccc2Cl)nc2ccccc12	n	n	n	n	n	x	x
COc1ccc(/C=C2\CCc3ccccc3C2=O)cc1Cn1nc(C)cc1C	48.6	n	n	45.2	n	36.8	40.5
COC(=O)C(=C/C(C)=C/c1cccs1)C(=O)OC	43.4	n	n	43.7	n	n	43.1
COC(=O)C1=C(C)N(Cc2ccco2)C(=O)/C1=C\c1ccc(N(C)C)cc1	n	n	n	n	n	x	x
CCC(=O)Nc1nnc(CCc2ccccc2)s1	n	n	n	n	n	x	x
Cc1ccc(N2C(=O)CC(Sc3nc4ccccc4o3)C2=O)cc1Cl (stereo not given)	50.2	n	n	58.9	n	42.9	34.5
Cc1ccccc1C(=O)NNC(=S)NC(=O)c1ccc(Cl)cc1Cl	n	n	n	n	n	x	x
NNc1nc2ccc(F)cc2s1	n	n	n	n	n	x	x
CC(C(=O)NCc1ccccc1Cl)N1C(=O)c2ccccc2C1=O (stereo not given)	n	n	n	n	n	x	x
Clc1ccc2ccc3cccnc3c2n1	n	n	n	n	n	x	x
